{
  "source": "PubChem BioAssay AID602274",
  "about": "(Sanford-Burnham Center for Chemical Genomics, 2012)",
  "note": "About 160 (0.044%) of roughly 360,000 compounds were called active. Rule as the data show it: active = survival enhancement above about 18%; inactive = the rest. This excerpt belongs to a sample that is enriched for actives.",
  "data": [
    {"test": "enhancers of single-cell hiPSC survival, primary screen, ATPlite luminescence (AID 602274);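 also: cells exposed to compounds for 16 hours before the ATP read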", "settings": "at 20 µM, stronger effect = higher value, 100% = ROCK inhibitor wells, 0% = DMSO", "values": [
      {"smiles": "CCC(Cc1ccccc1)NC(=O)C1CCCCC1", "note": "(configuration not stated)", "survival enhancement": "-0.3% (inactive)"},
      {"smiles": "COc1ccc2c(c1)c(=O)c(C(=O)c1ccc(Cl)cc1)cn2CC(=O)Nc1ccc(F)cc1", "survival enhancement": "35.8% (active)"},
      {"smiles": "CCCCN(CCCC)C(=O)CCS(=O)(=O)c1ccc2c(c1)n(C)c(=O)c(=O)n2C", "survival enhancement": "2.7% (inactive)"},
      {"smiles": "O=C(Nc1ccc(N2CCN(C(=O)c3ccccc3)CC2)c(Cl)c1)c1ncn[nH]1", "survival enhancement": "0.4% (inactive)"},
      {"smiles": "COc1ccccc1NC(=O)N1CCCC1C(=O)NCc1cccs1", "note": "(configuration not stated)", "survival enhancement": "-0.5% (inactive)"},
      {"smiles": "O=C(CS(=O)(=O)c1cn(Cc2ccc(Cl)cc2)c2ccccc12)N1CCOCC1", "survival enhancement": "0.6% (inactive)"},
      {"smiles": "CCc1nc2ccccc2n(CCOCCOCCn2c(=O)c(CC)nc3ccccc32)c1=O", "survival enhancement": "2.6% (inactive)"},
      {"smiles": "CCNC(=O)c1c(O)c2cccc3c2n(c1=O)CC3", "survival enhancement": "8.3% (inactive)"},
      {"smiles": "CNC(=O)c1nnc(Cc2ccc(Cl)cc2)o1", "survival enhancement": "0.3% (inactive)"},
      {"smiles": "O=C(COC(=O)Cn1cnc2ccccc2c1=O)NCC12CC3CC(CC(C3)C1)C2", "survival enhancement": "-0.2% (inactive)"},
      {"smiles": "COC(=O)CCSc1nccn1Cc1ccccc1", "survival enhancement": "0.7% (inactive)"},
      {"smiles": "CC(=O)Nc1ccc(S(=O)(=O)Oc2ccc(/C=N/N=C3/NC(=O)C(CC(=O)O)S3)cc2)cc1", "note": "(configuration not stated)", "survival enhancement": "2% (inactive)"},
      {"smiles": "O=C(Nc1nc(-c2ccncc2)cs1)C1COc2ccccc2O1", "note": "(configuration not stated)", "survival enhancement": "103% (active)"},
      {"smiles": "COc1cc(OC)cc(C(=O)Nc2ncc3c(n2)CC(C)(C)CC3=O)c1", "survival enhancement": "1.7% (inactive)"},
      {"smiles": "CC(C)CN(CC(C)C)CC(O)CN(c1ccccc1)S(=O)(=O)c1ccccc1[N+](=O)[O-]", "note": "(configuration not stated)", "survival enhancement": "-0.3% (inactive)"},
      {"smiles": "CN(C)C(=O)CCc1ccc2c3c([nH]c2c1)[C@]1(C)[C@@H](C(=O)N2CCCCC2)C[C@H](CC(=O)NCCC2=CCCCC2)C(=O)N1CC3", "survival enhancement": "1% (inactive)"},
      {"smiles": "O=C(NCc1cccnc1)c1cc(C2CCCN(C(=O)C3CCCCC3)C2)on1", "note": "(configuration not stated)", "survival enhancement": "0.4% (inactive)"},
      {"smiles": "Cc1cccc([C@@H]2[C@@H]3C(=O)N(Cc4ccccc4)C(=O)[C@@H]3[C@]3(Cc4ccc(Cl)cc4)C(=O)N(c4cccc(Cl)c4)C(=O)N23)c1", "survival enhancement": "-0.6% (inactive)"},
      {"smiles": "Cc1ccccc1C(OCCN(C)C)C1CCCCC1", "note": "(configuration not stated)", "survival enhancement": "-3.9% (inactive)"},
      {"smiles": "CCC1CCCCN1CCNS(=O)(=O)c1ccc2c(c1)CCN2C(C)=O", "note": "(configuration not stated)", "survival enhancement": "-1.5% (inactive)"},
      {"smiles": "COc1ccc(-c2cc(C(F)(F)F)n3nc(C(=O)N4CCOCC4)c(Cl)c3n2)cc1", "survival enhancement": "3.2% (inactive)"},
      {"smiles": "Cc1c(S(=O)(=O)N2CC(C)CC(C)C2)c(=O)n(C)c(=O)n1C", "note": "(configuration not stated)", "survival enhancement": "-0.4% (inactive)"},
      {"smiles": "COC(=O)c1ccc2nc(C3CCCCC3)c(Cc3cccc(F)c3)n2c1", "survival enhancement": "-0.3% (inactive)"},
      {"smiles": "CN(Cc1ccc(C(F)(F)F)cc1)C(=O)[C@H]1O[C@@H](n2cnc3c(N)ncnc32)[C@H](O)[C@@H]1O", "survival enhancement": "20.3% (active)"},
      {"smiles": "CCN(CC(=O)Nc1ccc(Cl)c(S(=O)(=O)N(C)C)c1)Cc1nc2ccccc2c(=O)[nH]1", "survival enhancement": "-0.1% (inactive)"},
      {"smiles": "C[n+]1ccccc1C1CCCC/C1=N\\Nc1ccc([N+](=O)[O-])cc1[N+](=O)[O-]", "note": "(configuration not stated)", "survival enhancement": "-1.7% (inactive)"},
      {"smiles": "CN1CCN(C(=O)c2ccc(-c3cc4nc(NCc5cccnc5)n(C)c(=O)c4s3)cc2)CC1", "survival enhancement": "-0.7% (inactive)"}
    ]}
  ]
}
